This is an account of results in article PMC7862700, “An all-to-all approach to the identification of sequence-specific readers for epigenetic DNA modifications on cytosine”.

Assay in all cases: DAPPL (digital affinity profiling via proximity ligation, sequencing); 10 mM Tris-HCl pH 7.5, 50 mM NaCl, 1 mM DTT, 4% glycerol, room temperature, 30 min; GST-TFs on glutathione beads, 16-mer random dsDNA library, 0.1% formaldehyde crosslink after washing; high values mean tight binding
Common to all, as to details: protein: recombinant; tags: N-terminal GST; dsDNA, one strand shown

For one assay, the target named is T1, ELK1 (Homo sapiens, UniProt P19419 1-428).
T1 sequence: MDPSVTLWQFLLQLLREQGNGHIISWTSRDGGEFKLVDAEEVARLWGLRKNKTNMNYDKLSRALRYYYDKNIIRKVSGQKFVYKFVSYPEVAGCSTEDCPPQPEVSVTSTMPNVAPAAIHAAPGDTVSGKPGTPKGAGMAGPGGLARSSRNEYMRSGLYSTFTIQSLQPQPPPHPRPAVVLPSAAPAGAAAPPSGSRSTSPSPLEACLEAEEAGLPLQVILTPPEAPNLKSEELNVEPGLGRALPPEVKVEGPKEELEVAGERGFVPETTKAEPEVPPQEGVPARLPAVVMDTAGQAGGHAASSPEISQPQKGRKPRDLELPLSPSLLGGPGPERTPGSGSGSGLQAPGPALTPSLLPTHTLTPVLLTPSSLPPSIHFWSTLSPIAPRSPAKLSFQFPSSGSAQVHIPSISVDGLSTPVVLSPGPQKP
Summed up: (§1)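 Human transcription factors carrying a GST fusion were produced in yeast, bound to glutathione beads, tagged with DNA barcodes and pooled together with a tag-only sample. Each pool was held with 200 nmole of a random double-stranded 16-mer DNA library in Tris/NaCl/DTT/glycerol buffer for 30 min at room temperature, then washed, crosslinked in 0.1% formaldehyde, proximity-ligated with BsaI/T4 ligase (1 h, 37 °C), PCR-amplified and sequenced on an Illumina NextSeq500. Binding signal is the read frequency of each hexamer for a given factor divided by its frequency in the tag-only sample.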

For the next assay, the target named is T2, GABPA (Homo sapiens, UniProt Q06546 1-454).
T2 sequence: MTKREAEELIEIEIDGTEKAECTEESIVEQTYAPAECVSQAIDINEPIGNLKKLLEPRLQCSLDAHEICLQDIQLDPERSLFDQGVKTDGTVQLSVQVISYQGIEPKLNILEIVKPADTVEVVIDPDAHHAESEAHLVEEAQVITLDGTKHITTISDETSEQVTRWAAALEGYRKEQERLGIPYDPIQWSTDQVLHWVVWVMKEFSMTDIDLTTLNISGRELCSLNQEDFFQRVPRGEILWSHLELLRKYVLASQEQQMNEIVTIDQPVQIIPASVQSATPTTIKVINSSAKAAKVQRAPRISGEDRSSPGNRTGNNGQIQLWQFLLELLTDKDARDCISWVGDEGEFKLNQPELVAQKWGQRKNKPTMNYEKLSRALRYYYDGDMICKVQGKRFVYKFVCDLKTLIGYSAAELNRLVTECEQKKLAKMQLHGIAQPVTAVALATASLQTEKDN
Summed up:
as §1

For a further assay, the target named is T3, ELF3 (Homo sapiens, UniProt P78545 1-371).
T3 sequence: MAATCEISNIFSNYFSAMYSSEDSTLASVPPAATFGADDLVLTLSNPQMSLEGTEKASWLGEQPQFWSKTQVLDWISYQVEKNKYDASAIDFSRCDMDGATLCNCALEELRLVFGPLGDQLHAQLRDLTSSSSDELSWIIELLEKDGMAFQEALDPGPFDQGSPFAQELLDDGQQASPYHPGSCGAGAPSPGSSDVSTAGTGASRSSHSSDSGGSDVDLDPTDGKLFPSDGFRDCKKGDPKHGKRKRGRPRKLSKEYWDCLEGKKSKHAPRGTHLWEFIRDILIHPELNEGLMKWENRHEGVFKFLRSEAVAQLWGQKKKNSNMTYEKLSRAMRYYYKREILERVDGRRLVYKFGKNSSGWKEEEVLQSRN
In outline: as §1

A further assay concerns the target T4, ETV3L (Homo sapiens, UniProt Q6ZN32 1-361).
T4 sequence: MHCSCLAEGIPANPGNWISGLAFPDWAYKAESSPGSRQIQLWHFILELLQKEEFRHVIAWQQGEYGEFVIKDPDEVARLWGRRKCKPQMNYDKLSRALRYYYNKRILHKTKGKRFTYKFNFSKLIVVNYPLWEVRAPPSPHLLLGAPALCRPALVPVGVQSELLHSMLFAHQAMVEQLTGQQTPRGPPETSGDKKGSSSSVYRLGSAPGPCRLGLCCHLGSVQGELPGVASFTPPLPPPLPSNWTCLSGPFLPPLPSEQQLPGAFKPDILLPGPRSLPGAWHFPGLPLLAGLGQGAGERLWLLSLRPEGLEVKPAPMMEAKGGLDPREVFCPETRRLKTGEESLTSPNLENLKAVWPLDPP
Summed up: as §1

The target of the next assay is T5, ETV7 (Homo sapiens, UniProt Q9Y603 1-341).
T5 sequence: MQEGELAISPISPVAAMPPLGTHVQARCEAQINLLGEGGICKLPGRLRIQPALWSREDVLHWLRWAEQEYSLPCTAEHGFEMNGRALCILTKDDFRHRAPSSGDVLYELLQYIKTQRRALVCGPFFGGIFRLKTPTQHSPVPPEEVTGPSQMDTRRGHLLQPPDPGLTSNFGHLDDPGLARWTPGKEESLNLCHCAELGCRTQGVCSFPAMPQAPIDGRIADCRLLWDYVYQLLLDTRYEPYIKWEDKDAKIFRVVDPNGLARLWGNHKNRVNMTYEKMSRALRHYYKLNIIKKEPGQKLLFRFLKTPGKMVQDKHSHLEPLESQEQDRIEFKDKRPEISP
Summed up:
as §1

The target in another assay is T6, ELK3 (Homo sapiens, UniProt P41970 1-407).
T6 sequence: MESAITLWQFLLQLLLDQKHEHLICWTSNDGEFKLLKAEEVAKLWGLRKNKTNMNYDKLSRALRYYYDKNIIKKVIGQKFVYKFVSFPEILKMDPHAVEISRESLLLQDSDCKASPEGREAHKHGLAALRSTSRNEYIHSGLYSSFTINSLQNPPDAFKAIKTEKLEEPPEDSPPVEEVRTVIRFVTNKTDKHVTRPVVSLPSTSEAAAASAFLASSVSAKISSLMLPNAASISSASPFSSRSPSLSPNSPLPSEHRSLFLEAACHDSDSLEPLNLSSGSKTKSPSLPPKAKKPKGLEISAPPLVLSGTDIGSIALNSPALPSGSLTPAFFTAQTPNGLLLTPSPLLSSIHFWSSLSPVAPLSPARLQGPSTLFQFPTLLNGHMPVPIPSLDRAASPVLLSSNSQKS
Summed up:
as §1

Another assay has as its target T7, ELK4 (Homo sapiens, UniProt P28324-2 1-405).
T7 sequence: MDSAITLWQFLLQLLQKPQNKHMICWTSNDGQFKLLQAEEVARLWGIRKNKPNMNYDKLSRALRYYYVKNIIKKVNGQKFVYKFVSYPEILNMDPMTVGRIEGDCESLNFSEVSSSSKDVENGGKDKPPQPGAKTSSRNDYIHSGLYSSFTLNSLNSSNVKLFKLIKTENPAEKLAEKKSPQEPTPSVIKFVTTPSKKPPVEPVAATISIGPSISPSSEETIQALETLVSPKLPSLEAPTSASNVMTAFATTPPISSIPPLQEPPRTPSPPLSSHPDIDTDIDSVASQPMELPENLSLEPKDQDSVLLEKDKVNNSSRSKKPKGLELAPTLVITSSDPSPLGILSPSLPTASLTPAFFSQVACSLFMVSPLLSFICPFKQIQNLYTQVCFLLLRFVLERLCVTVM
In outline:
as §1

Another assay deals with T8, ETV2 (Homo sapiens, UniProt O00321 1-342).
T8 sequence: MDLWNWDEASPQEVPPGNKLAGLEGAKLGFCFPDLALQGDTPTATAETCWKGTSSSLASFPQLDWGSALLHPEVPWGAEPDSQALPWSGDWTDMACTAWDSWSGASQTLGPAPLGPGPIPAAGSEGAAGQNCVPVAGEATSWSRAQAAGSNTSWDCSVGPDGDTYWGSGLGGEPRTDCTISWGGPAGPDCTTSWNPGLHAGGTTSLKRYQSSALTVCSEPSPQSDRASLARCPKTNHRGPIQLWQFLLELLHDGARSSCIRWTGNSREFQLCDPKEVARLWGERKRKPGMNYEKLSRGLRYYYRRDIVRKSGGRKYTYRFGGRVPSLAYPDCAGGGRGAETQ
Summed up:
as §1

Another assay has as its target T9, SPDEF (Homo sapiens, UniProt O95238 1-335).
T9 sequence: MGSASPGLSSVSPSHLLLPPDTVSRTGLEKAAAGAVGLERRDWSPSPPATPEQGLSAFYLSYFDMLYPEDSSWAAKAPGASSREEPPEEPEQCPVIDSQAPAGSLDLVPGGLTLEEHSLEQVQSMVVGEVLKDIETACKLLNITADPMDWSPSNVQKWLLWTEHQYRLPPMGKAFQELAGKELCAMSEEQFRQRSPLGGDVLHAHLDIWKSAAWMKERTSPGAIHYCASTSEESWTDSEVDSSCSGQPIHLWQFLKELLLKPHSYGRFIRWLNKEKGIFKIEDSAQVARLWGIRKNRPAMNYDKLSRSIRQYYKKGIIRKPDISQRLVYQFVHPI
In outline:
as §1

Another assay concerns the target SPI1 (Homo sapiens, UniProt P17947 1-270). Summed up: as §1
For another assay, the target named is SPIB (Homo sapiens, UniProt Q01892 1-262). In outline:
as §1

For another assay, the target named is CRX (Homo sapiens, UniProt O43186 1-299). Summed up: as §1
CRX, sequence (O43186 whole entry): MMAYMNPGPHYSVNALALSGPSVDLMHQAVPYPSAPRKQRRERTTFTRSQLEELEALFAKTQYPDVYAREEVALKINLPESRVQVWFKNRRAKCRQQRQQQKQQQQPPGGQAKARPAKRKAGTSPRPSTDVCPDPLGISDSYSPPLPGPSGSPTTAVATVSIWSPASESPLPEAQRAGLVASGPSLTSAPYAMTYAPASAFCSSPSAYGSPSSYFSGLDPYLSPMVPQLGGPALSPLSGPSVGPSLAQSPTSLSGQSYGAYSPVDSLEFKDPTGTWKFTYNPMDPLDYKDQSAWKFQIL
For a further assay, the target named is T10, ETS2 (Homo sapiens, UniProt P15036 1-469).
T10 sequence: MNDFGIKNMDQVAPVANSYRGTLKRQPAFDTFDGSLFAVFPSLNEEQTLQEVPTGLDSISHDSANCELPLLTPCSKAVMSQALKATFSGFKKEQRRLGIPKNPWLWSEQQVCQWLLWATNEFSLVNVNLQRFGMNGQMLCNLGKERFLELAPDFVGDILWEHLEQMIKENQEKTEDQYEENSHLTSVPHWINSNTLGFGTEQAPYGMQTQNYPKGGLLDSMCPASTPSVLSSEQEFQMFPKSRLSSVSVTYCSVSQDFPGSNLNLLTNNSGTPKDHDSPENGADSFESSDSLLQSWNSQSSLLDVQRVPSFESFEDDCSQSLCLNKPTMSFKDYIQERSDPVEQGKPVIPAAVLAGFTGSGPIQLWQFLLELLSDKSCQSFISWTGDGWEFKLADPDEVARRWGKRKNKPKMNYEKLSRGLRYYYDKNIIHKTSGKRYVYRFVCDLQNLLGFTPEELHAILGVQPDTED
In outline: as §1

The next assay has as its target T11, EHF (Homo sapiens, UniProt Q9NZC4 1-300).
T11 sequence: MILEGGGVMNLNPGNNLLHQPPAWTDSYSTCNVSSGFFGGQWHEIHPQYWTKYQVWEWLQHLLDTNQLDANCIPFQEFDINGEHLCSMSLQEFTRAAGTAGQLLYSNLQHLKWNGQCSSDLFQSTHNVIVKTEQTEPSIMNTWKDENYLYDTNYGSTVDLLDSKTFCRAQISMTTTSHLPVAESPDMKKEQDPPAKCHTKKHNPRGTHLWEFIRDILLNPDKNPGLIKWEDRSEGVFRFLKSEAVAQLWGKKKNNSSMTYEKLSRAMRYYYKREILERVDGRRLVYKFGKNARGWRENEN
In outline:
as §1

In a further assay the target is T12, FEV (Homo sapiens, UniProt Q99581 1-238).
T12 sequence: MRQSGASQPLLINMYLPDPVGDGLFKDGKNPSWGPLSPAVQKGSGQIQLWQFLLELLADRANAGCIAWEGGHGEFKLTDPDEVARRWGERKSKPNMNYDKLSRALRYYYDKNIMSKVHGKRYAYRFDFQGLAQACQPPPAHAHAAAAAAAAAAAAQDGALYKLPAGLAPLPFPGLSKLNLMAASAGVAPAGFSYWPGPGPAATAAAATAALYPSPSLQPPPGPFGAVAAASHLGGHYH
In outline:
as §1

Another assay deals with ETV1 (Homo sapiens, UniProt P50549 1-477). Summed up: as §1
ETV1, sequence (P50549 whole entry): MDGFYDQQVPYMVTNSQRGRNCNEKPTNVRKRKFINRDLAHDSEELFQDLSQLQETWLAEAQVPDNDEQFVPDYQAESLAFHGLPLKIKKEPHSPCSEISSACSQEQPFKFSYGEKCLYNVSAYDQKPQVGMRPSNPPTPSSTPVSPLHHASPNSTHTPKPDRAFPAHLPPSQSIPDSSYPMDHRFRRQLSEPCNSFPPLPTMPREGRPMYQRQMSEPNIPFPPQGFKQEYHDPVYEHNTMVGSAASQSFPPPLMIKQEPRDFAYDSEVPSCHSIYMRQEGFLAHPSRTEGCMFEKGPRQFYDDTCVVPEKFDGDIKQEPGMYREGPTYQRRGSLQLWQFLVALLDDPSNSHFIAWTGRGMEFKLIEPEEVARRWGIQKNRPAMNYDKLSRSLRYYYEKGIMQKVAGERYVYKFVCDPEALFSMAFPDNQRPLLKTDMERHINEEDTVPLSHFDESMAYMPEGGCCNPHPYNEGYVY

SPIB, sequence (Q01892 whole entry): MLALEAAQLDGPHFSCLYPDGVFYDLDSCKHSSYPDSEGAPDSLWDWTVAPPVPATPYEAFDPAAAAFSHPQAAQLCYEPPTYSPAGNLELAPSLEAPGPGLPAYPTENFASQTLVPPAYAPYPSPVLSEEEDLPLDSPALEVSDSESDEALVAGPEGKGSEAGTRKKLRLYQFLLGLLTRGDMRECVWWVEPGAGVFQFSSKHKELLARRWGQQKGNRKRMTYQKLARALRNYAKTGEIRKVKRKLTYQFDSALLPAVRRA

For the sequence AGATGT, the binding signal is 1 fold enrichment (6-mer frequency, TF over GST control) in the assay with ELK1; 1.01 fold enrichment (6-mer frequency, TF over GST control) with GABPA; 1.04 fold enrichment (6-mer frequency, TF over GST control) with ELF3; 1 fold enrichment (6-mer frequency, TF over GST control) with ETV3L; 1.04 fold enrichment (6-mer frequency, TF over GST control) with ETV7.

Turning to GCATAT, the binding signal with ELK3 was 1.04 fold enrichment (6-mer frequency, TF over GST control); in the assay with ELK4, 1.07 fold enrichment (6-mer frequency, TF over GST control); in the assay with ETV2, 1.02 fold enrichment (6-mer frequency, TF over GST control); with SPDEF, 1.01 fold enrichment (6-mer frequency, TF over GST control); with ETV7 it was 1.08 fold enrichment (6-mer frequency, TF over GST control).

Turning to GTGGTA, the binding signal with SPI1 is 1.02 fold enrichment (6-mer frequency, TF over GST control); with SPIB it was 1 fold enrichment (6-mer frequency, TF over GST control); in the assay with ELK4, 1.02 fold enrichment (6-mer frequency, TF over GST control).

As for AAAGTC, the binding signal in the assay with ELK3 is 1.08 fold enrichment (6-mer frequency, TF over GST control); in the assay with ELK4 it was 1.08 fold enrichment (6-mer frequency, TF over GST control); with CRX, 1.01 fold enrichment (6-mer frequency, TF over GST control); with ETS2, 1.03 fold enrichment (6-mer frequency, TF over GST control); with ETV7 it was 1.05 fold enrichment (6-mer frequency, TF over GST control).

In the case of GGCTGC, the binding signal in the assay with EHF was 1.02 fold enrichment (6-mer frequency, TF over GST control); with SPI1 it was 1.01 fold enrichment (6-mer frequency, TF over GST control); with ELK4, 1 fold enrichment (6-mer frequency, TF over GST control); with ETV7, 1.14 fold enrichment (6-mer frequency, TF over GST control).

Regarding GTTGCC, the binding signal in the assay with ELK1 was 1.01 fold enrichment (6-mer frequency, TF over GST control); with ELK3 it was 1 fold enrichment (6-mer frequency, TF over GST control); in the assay with FEV, 1.02 fold enrichment (6-mer frequency, TF over GST control); with ELK4, 1.07 fold enrichment (6-mer frequency, TF over GST control); in the assay with ETV1, 1.05 fold enrichment (6-mer frequency, TF over GST control); in the assay with ETV3L it was 1.03 fold enrichment (6-mer frequency, TF over GST control). The binding signal with ETV7 was 1.04 fold enrichment (6-mer frequency, TF over GST control).
